SMILES strings stand for the structures. Where “and” joins values, the source holds several entries; their conditions need not be identical. Identical values can stand only once. Inconclusive results are not listed. Calls of active or inactive are those of the source. Unless noted, the call rests on the fitted dose curve; in most records, active means well fitted curve in the direction sought with a large enough effect; inconclusive means small, poorly fitted or top-dose-only effect, or another doubt; inactive means no such curve, though single readings can be large; an effect the other way counts as inactive or inconclusive.

Experiment [1] concerns the target Calcium and integrin-binding protein 1 (Homo sapiens) (UniProt Q99828). The experiment in a line: Primary qHTS for Identification of Calcium Integrin Binding Protein 1 (CIB1) Competitor (AID 1508620).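 Further: GST tagged CIB1 binding a fluorescein labelled alphaIIb integrin peptide tracer; top concentration of the series differs between compounds.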 An outline of the steps:
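CIB1-GST (1 uM final) and compound incubated 15 min at room temperature before adding FITC-alphaIIb peptide tracer (100 nM final). Competition for binding read by fluorescence polarization (ex 480, em 540) after another 15 min at room temperature.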

The nature of experiment [2]: Primary qHTS for small molecule stabilizers of the endoplasmic reticulum resident proteome: Secreted ER Calcium Modulated Protein (SERCaMP) assay (AID 1508630). An outline of the steps: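 The SH-SY5Y reporter protocol was run at 3 concentrations up to 38.3 uM (primary) or 11 concentrations (follow-up): 16 h compound, 100 nM thapsigargin for 4 h, then extracellular luciferase luminescence.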
(In general: In qHTS, concentration-response curves come from the screen itself.)

Experiment [3] can be described thus: A High-Content qHTS Against Drug Library for the Identification of Small Molecules that Inhibit DYT1 Early Onset Primary Dystonia-Associated Cell Pathology (AID 1645839; calls by dose curve; further: series mostly up to about 46 µM). An outline of the steps:
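High-content imaging quantified EGFP-TorsinA mislocalization in HEK293-derived cells inducibly expressing DYT1 mutant torsinA, after 48 h exposure to compound given together with tetracycline induction. Cell count served as a toxicity channel alongside %pathology.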

Experiment [4] deals with Cytochrome P450 2D6 (Homo sapiens) (UniProt P10635). The experiment is described as follows: Cytochrome P450 family 2 subfamily D member 6 (CYP2D6) small molecule antagonists: luciferase biochemical (cell-free) qHTS assay (AID 1645840; active means well fitted curve in the direction sought with a large enough effect in the repeat runs; an effect the other way counts as inactive or inconclusive; further: nearly all actives have a fitted effect of over 55% in size; further: potency means the concentration at half of the fitted maximal effect). An outline of the steps: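 P450-Glo CYP2D6 system: proluciferin substrate converted by enzyme to luciferin, read by luminescence proportional to activity. Enzyme-substrate mix with compound 10 min at room temperature, then NADPH regeneration 1 h before detection reagent.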

Experiment [5] concerns the target Cytochrome P450 2C9 (Homo sapiens) (UniProt P11712). The experiment in a line: Cytochrome P450 family 2 subfamily C member 9 (CYP2C9) small molecule antagonists: luciferase biochemical (cell-free) qHTS assay (AID 1645842; active means well fitted curve in the direction sought with a large enough effect in the repeat runs; an effect the other way counts as inactive or inconclusive; further: nearly all actives have a fitted effect of over 55% in size; further: potency means the concentration at half of the fitted maximal effect). An outline of the steps:
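P450-Glo CYP2C9 system: proluciferin substrate with enzyme in mix containing 0.4% BSA, 10 min at room temperature, then NADPH regeneration solution added and incubated 1 h at 37C. Detection reagent stopped reaction; luminescence read after 20 min as RLU.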

Chain of Cytochrome P450 2D6 (Homo sapiens) (P10635 whole entry, looked up): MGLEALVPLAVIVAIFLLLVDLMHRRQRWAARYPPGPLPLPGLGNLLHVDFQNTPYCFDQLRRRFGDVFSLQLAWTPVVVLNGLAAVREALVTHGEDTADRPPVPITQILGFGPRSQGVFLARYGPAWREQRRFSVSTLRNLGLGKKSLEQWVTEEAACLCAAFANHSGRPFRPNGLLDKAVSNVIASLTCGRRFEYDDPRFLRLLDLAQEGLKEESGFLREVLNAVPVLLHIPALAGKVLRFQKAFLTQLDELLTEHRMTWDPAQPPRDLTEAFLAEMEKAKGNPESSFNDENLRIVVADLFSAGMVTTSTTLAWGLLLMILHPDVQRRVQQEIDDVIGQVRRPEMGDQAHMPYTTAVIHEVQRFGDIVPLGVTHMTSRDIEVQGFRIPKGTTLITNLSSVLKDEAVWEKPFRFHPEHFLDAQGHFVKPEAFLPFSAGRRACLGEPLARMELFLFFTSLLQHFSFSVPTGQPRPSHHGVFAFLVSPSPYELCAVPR
Chain of Calcium and integrin-binding protein 1 (Homo sapiens) (Q99828 whole entry, looked up): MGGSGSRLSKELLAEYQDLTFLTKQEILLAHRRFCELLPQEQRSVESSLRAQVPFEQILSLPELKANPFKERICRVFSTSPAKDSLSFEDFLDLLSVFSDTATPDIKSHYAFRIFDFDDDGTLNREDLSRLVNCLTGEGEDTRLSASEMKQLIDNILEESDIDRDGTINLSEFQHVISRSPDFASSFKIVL
Chain of Cytochrome P450 2C9 (Homo sapiens) (P11712 whole entry, looked up): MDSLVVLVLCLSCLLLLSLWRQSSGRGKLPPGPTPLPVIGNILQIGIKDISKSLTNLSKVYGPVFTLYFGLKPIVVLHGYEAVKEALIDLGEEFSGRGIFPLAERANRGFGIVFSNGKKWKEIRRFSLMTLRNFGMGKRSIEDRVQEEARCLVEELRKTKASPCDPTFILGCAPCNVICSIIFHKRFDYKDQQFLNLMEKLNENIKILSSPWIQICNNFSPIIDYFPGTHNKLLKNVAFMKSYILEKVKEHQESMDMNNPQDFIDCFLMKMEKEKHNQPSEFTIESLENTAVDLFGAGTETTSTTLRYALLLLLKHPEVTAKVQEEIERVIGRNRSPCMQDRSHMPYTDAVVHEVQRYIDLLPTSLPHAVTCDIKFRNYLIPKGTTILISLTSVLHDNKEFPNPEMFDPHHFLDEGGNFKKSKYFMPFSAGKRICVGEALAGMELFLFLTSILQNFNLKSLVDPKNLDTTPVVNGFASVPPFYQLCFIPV

On to `NCCNc1cccc2ccccc12`, for which the Potency result in experiment [1], in experiment [2] and in experiment [3] was “inactive” throughout. Moreover, the Potency in experiment [4] was 7760 nM (active); in experiment [5], 24.5 µM (active).
On to `NS(=O)(=O)c1cc2c(cc1Cl)NC(CC1CCCC1)NS2(=O)=O` (stereo not drawn), for which the Potency entry in experiment [1], in experiment [2], in experiment [3] and in experiment [5] was “inactive” each time.
As for `Cc1c(-c2ccccc2)oc2c(C(=O)OCCN3CCCCC3)cccc2c1=O`, the Potency entry in experiment [1], in experiment [2], in experiment [3] and in experiment [5] was “inactive” throughout. The Potency in experiment [4] was 3890 nM (active).
Regarding `CCCN(CCc1cccs1)[C@H]1CCc2c(O)cccc2C1`, the Potency result in experiment [1], in experiment [2], in experiment [3] and in experiment [5] was “inactive” each time. Besides, the Potency in experiment [4] was 169 nM (active) and 195 nM (active).
For the molecule `O=C(O)CCc1nc2ccccc2[nH]1`, the Potency entry in experiment [1], in experiment [2], in experiment [3], in experiment [4] and in experiment [5] was “inactive” each time.
As to `Cc1ncc(CO)c(C=O)c1O`, the Potency entry in experiment [1], in experiment [2], in experiment [3], in experiment [4] and in experiment [5] was “inactive” throughout.
Regarding `C[C@@H](O)[C@H]1C(=O)N2C(C(=O)O)=C(S[C@@H]3CN[C@H](CNS(N)(=O)=O)C3)[C@H](C)[C@H]12`, the Potency result in experiment [1], in experiment [2], in experiment [3] and in experiment [4] was “inactive” each time. In experiment [5], the Potency was 11 µM (active).
On to `CCc1ccc(C(=O)C(C)CN2CCCCC2)cc1` (stereo not drawn), for which the Potency result in experiment [1], in experiment [2], in experiment [3] and in experiment [5] was “inactive” each time. The Potency in experiment [4] is 871 nM (active).
Take `NCc1ccccc1Sc1ccccc1CO`: the Potency result in experiment [1], in experiment [2] and in experiment [3] was “inactive” in each case. Also, the Potency was 4900 nM (active) in experiment [4] and 15.5 µM (active) in experiment [5].
As for `CCCCCCCCCCCCCCCCO`, the Potency result in experiment [1], in experiment [2], in experiment [3], in experiment [4] and in experiment [5] was “inactive” throughout.
With `Clc1cccc(C(c2ccc3nc[nH]c3c2)n2ccnc2)c1` (stereo not drawn), the Potency entry in experiment [1], in experiment [2] and in experiment [3] was “inactive” in each case. The Potency in experiment [4] is 15500 nM (active); in experiment [5] it was 7.76 µM (active).
For the molecule `Cl/C(=C\n1cncn1)c1ccc(Cl)cc1Cl`, the Potency entry in experiment [1], in experiment [2] and in experiment [3] was “inactive” in each case. In addition, the Potency is 4900 nM (active) in experiment [4] and 11 µM (active) in experiment [5].
In the case of `CCCCOC(=O)CC(CC(=O)OCCCC)(OC(C)=O)C(=O)OCCCC`, the Potency result in experiment [1], in experiment [2], in experiment [3] and in experiment [4] was “inactive” in each case. Further, the Potency in experiment [5] was 1.74 µM (active).
Turning to `COc1ccc(CN(CCN(C)C)c2ncccn2)cc1`, the Potency result in experiment [1], in experiment [2], in experiment [3] and in experiment [5] was “inactive” throughout. The Potency in experiment [4] was 490 nM (active).
For `CCCCC(CC)CN1CN(CC(CC)CCCC)CC(C)(N)C1` (stereo not drawn), the Potency result in experiment [1], in experiment [2], in experiment [3] and in experiment [5] was “inactive” throughout. The Potency in experiment [4] is 219 nM (active).
Take `C#C[C@]1(O)CC[C@H]2[C@@H]3CCC4=CC(=O)CC[C@@H]4[C@H]3CC[C@@]21CC`: the Potency result in experiment [1], in experiment [2], in experiment [3] and in experiment [4] was “inactive” throughout. For the same molecule, the Potency in experiment [5] is 12.3 µM (active).
On to `COc1cc(N)c(Cl)cc1C(=O)NC1CCN(Cc2ccccc2)CC1`, for which the Potency entry in experiment [1], in experiment [2], in experiment [3] and in experiment [5] was “inactive” throughout. The Potency in experiment [4] is 21.9 nM (active).
On to `O=C(CN1CCN(Cc2ccc3c(c2)OCO3)CC1)N1c2ccccc2Sc2ccccc21`, for which the Potency result in experiment [1] and in experiment [2] was “inactive” throughout. Moreover, the Potency in experiment [4] is 195 nM (active); in experiment [5], 7.76 µM (active).
Turning to `COc1ccc(-c2cc(C(F)F)nn2-c2ccc(S(N)(=O)=O)cc2)cc1F`, the Potency result in experiment [1] and in experiment [2] was “inactive” in each case. For the same molecule, the Potency in experiment [4] was 5490 nM (active); in experiment [5], 6.17 µM (active).
On to `CCCCC(CC)COC(=O)c1ccc(N(C)C)cc1` (stereo not drawn), for which the Potency result in experiment [1], in experiment [2] and in experiment [3] was “inactive” each time. Besides, the Potency in experiment [5] was 13.8 µM (active) and 13.5 µM (active).
Turning to `Nc1nc(Cl)nc2c1ncn2[C@@H]1O[C@H](CO)[C@@H](O)[C@@H]1F`, the Potency result in experiment [1], in experiment [2], in experiment [4] and in experiment [5] was “inactive” each time.
With `CN(C)CCN1C(=O)c2ccccc2N(C)c2ccccc21`, the Potency result in experiment [1], in experiment [2], in experiment [3] and in experiment [5] was “inactive” throughout.
Regarding `CCCCCN=C(N)N/N=C/c1c[nH]c2ccc(OC)cc12`, the Potency result in experiment [1], in experiment [2] and in experiment [5] was “inactive” each time. Further, the Potency in experiment [4] was 219 nM (active).
With `O=C1c2cccc3c2[C@H](CCC3)CN1[C@@H]1CN2CCC1CC2`, the Potency entry in experiment [1], in experiment [2], in experiment [3] and in experiment [5] was “inactive” in each case.
As for `Cc1ccc(-c2ncc(Cl)cc2-c2ccc(S(C)(=O)=O)cc2)cn1`, the Potency result in experiment [1], in experiment [2], in experiment [3] and in experiment [5] was “inactive” each time.
Take `C#C[C@]1(O)CC[C@H]2[C@@H]3CCc4cc(OC)ccc4[C@H]3CC[C@@]21C`: the Potency entry in experiment [1], in experiment [2] and in experiment [4] was “inactive” each time. Further, the Potency in experiment [5] is 6.92 µM (active) and 4.25 µM (active).
For the molecule `CC(O)Cn1cnc2c1c(=O)n(C)c(=O)n2C` (stereo not drawn), the Potency result in experiment [1] and in experiment [3] was “inactive” throughout.
Take `O=C(c1ccc(F)cc1)C1CCN(CCn2c(=S)[nH]c3ccccc3c2=O)CC1`: the Potency result in experiment [1] and in experiment [3] was “inactive” each time. Besides, in experiment [4], the Potency is 776 nM (active).
In the case of `CC1(COc2ccc(CC3SC(=O)NC3=O)cc2)CCCCC1` (stereo not drawn), the Potency entry in experiment [1], in experiment [2] and in experiment [5] was “inactive” in each case.

(Values after PubChem BioAssay (NCATS).)
